According to ChEMBL document CHEMBL4513216, “Probing the Open Global Health Chemical Diversity Library for Multistage-Active Starting Points for Next-Generation Antimalarials” (ACS Infect Dis, 2020):
Among all 68,000 compounds or so, about 2,700 (4%) showed an effect of 50% or more. The sample holds strong results, similar compounds and a random draw of the others, so the mix is not that of the screen.

The compounds below were run on Plasmodium berghei (assay: Screen against P. berghei liver stage (PbLuc), transformed with Luciferase, at 2uM). Conditions: tested at 2 uM.
Format: functional, HepG2

Row | SMILES | INHIBITION [%]
1 | CCC(C)CNCC1(S(C)(=O)=O)CCOCC1 (centres undefined) | 10.03
2 | O=C(C1CC1)N1CCN(C(=O)C2CC(=O)N(c3ccccc3Br)C2)CC1 (centres undefined) | 10.42
3 | CCn1nccc1CNC(=O)C1CCCCC1 | -39.57
4 | Cc1nc2n(n1)CC(NCC(=O)NCC1(c3ccccc3)CC1)CC2 (centres undefined) | 58.69
5 | CN(CC(=O)N1CCOCC(CO)C1)Cc1ccccn1 (centres undefined) | 14.96
6 | Cc1nc(N2CCCC2)nc2c1CCN(C(=O)NC1CCCC1)CC2 | 40.28
7 | COCC(=O)N1CCCC(c2csc(NC(C)=O)n2)C1 (centres undefined) | 15.73
8 | c1ccc2oc(N3CCCC4(CCOC4)C3)nc2c1 (centres undefined) | -14.46
9 | CCc1nc(CN2CCCC(NCc3cnc(C)s3)C2)no1 (centres undefined) | 77.57
10 | CCc1c(C)nc2ccccc2c1N1CCC(C(=O)NC)CC1 | 5.28
11 | NC(=O)N1CCCN(CC(=O)NCCc2c(F)cccc2F)CC1 | 19.12
12 | Cc1cc(CN2CCC(c3ccnn3CCO)CC2)no1 | 20.28
13 | Cn1ccnc1SCCNC1CCN(c2ncccn2)CC1 | 50.98
14 | COc1ncccc1CNCc1c(C)nn(C)c1N(C)C | 11.2
15 | CN1CCN(CC[C@@H]2CC[C@H](O)[C@@H](C(=O)Nc3ccccc3)O2)CC1 | 29.85
16 | O=c1c2ccc(C(F)(F)F)cc2ncn1CCCN1CCCCC1CO (centres undefined) | -13.49
17 | O=C(c1ccoc1)N1CCn2cnc(COCC3CC3)c2C1 | 41.79
18 | CC(C)CCOCCNC(=O)Nc1ccc(F)c(C(N)=O)c1 | -24.7
19 | CCN1CC2(CCC1=O)CCN(Cc1cscn1)CC2 | 50.32
20 | CCc1n[nH]c(C2CN(CC(=O)NCCc3ccsc3)CCO2)n1 (centres undefined) | 12.46
21 | COc1ccc(N2CCN(C(=O)NC(C)c3nncn3C)CC2)cc1 (centres undefined) | -11.34
22 | CC(C)NC(=O)CNC(=O)C12CCC(=O)N1c1cc(Cl)ccc1S2 (centres undefined) | 62.51
23 | CNC(=O)N1C[C@@H]2C[C@H](C(=O)Nc3ccccc3)[C@H](C1)O2 | 6.57
24 | c1csc(N2CCN(c3ncnc4sccc34)CC2)n1 | 16.93
25 | CC(C)NC(=O)c1nnn(-c2ccc(F)cc2)c1C1CC1 | 3.89
26 | CCC[C@@H]1CN(C(=O)Cc2sc(C)nc2C)C[C@H]1C(=O)O | 53.55
27 | O=C(CCC(F)(F)F)N1CCCC(c2ncc[nH]2)C1 (centres undefined) | -1.64
28 | Cc1noc(C(C)Nc2ccc3c(c2)CCC3)n1 (centres undefined) | -46.99
29 | Cc1ccc2nc(C(=O)N3CCCC[C@]4(C)NC(=O)CCC[C@H]34)cn2c1 | 55.74
